About 83,000 compounds went through this panel and 20% of them were active in at least one assay; those are over-represented in the sample as a whole.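 96-well plates, one dose, 48 hours. Percent growth reported; active if below 10.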 Calls of active or inactive are those of the source.
What was measured:
Assay in all cases: NCI-60 one-dose screen, 48 h (100 = growth as untreated, 0 = no growth, -100 = all killed)
Conditions in all cases: 10 µM unless noted
[1] = system: SK-MEL-2 melanoma
[2] = system: EKVX NSCLC
[3] = system: SN12C renal
[4] = system: UO-31 renal
[5] = system: TK-10 renal
[6] = system: ACHN renal
[7] = system: CAKI-1 renal
[8] = system: CCRF-CEM leukemia
[9] = system: MOLT-4 leukemia
[10] = system: A498 renal

Measured: growth

N=C(N)c1ccc(-c2ccc(-c3ccc(Cl)c(Cl)c3)o2)nc1
active: [3] -72.8% | [4] -92% | [6] -86.9% | [8] 2.34% | [9] 9.85%
inactive: [1] 108% | [2] 97.3% | [5] 116% | [7] 87.1%

CC[C@]1(O)C[C@H]2CN(CCc3c([nH]c4ccccc34)[C@@](C(=O)OC)(c3cc4c(cc3OC)N(C=O)[C@H]3[C@@](O)(C(=O)OC)[C@H](OC(C)=O)[C@]5(CC)C=CCN6CC[C@]43[C@@H]65)C2)C1
inactive: [1] 58% | [2] 27.1% | [3] 39.9% | [4] 28.6% | [5] 60.8% | [6] 36.3% | [7] 26.5%
active: [8] 5.75% | [9] 5.04%

N=C(N)c1ccc(-c2ccc(-c3ccc(Cl)c(Cl)c3)o2)cc1
active: [3] -81% | [4] -69.1% | [6] -70.7% | [8] -24.9% | [9] -31%
inactive: [1] 102% | [2] 69.8% | [5] 76% | [7] 53%

Cc1ccc(O)c(C(=O)c2ccccc2Cl)c1
inactive: [1] 112% | [2] 87.7% | [3] 103% | [4] 79.7% | [5] 98.4% | [6] 94.8% | [7] 84.2% | [8] 115% | [9] 94.8%

N#Cc1c(NC(=O)c2ccc(Br)cc2)sc2c1CCCC2
inactive: [1] 37% | [2] 37% | [3] 45.7% | [4] 63% | [5] 72.7% | [6] 47.6% | [7] 54.3% | [8] 20.4% | [9] 32.5%

COc1cc2c(c(OC)c1OC)C(=O)/C(=C/c1cc(C)c(O)c(C)c1)S2
inactive: [1] 43.6% | [2] 43.9% | [3] 45.6% | [4] 33% | [5] 59.2% | [6] 45.8% | [7] 26.3% | [8] 25% | [9] 33.9%

O=C(NC(=S)Nc1ccc(-c2nc3ccccc3[nH]2)cc1)c1ccc2ccccc2c1
active: [4] -84.4% | [5] -16.5% | [6] -0.473%
inactive: [1] 98.2% | [2] 58.2% | [3] 15.9% | [7] 24.5% | [8] 49.6% | [9] 59%

CN1C(=O)CCC(N2C(=O)c3cccc(NCCOCCOCCNC(=O)c4cc5c(o4)C(=O)c4ccccc4C5=O)c3C2=O)C1=O (configuration not stated)
active: [1] 6.39% | [2] 9.9% | [3] -86.2% | [4] -52.6% | [6] 8.82% | [7] -0.721%
inactive: [5] 32.4% | [8] 18.4%

O=C(NCc1cn(Cc2cccc(Oc3ccccc3)c2)nn1)c1cccnc1NCc1ccc(Cl)cc1
active: [10] -4.32%
inactive: [1] 13.9% | [2] 30.7% | [3] 40.9% | [4] 30.5% | [5] 62.2% | [6] 41.9% | [7] 32.2% | [9] 14.6%

COc1ccc(C2CC(c3ccccc3)=NN2c2nc(C)c(C(C)=O)s2)cc1 (configuration not stated)
inactive: [1] 98.4% | [2] 94.6% | [3] 105% | [4] 77.4% | [5] 110% | [6] 95.5% | [7] 86.6% | [8] 96.3% | [9] 102%

COc1ccc2c(c1)/C(=C\c1sc(=S)[nH]c1O)C(C(=O)O)=N2
inactive: [1] 99.4% | [2] 93.6% | [3] 100% | [4] 82.6% | [5] 108% | [6] 99.8% | [7] 86.2% | [8] 95.7% | [9] 103%

CC(C)CCC[C@@H](C)[C@H]1CCC2C3=CCC4C(=O)C=CC(=O)C4C3CC[C@@]21C (some centres not stated)
active: [1] -16.4% | [2] -10% | [4] -67.9% | [5] -36.6% | [6] 4.54% | [7] -56.3% | [10] -6.21%
inactive: [3] 20.1% | [8] 17% | [9] 10.4%

N=C(N)c1ccc(-c2ccc(/C=C/c3ccccc3)s2)cc1
active: [3] -31.8% | [6] -5.84% | [8] 1.58% | [9] -21%
inactive: [1] 102% | [2] 71.2% | [4] 63.1% | [5] 98.5% | [7] 32.5%

Oc1[nH]c2ccccc2c1/C=c1/cc2c(c(-c3ccc(F)cc3)n1)=Nc1ccccc1-2
active: [1] -3.73% | [3] -0.749% | [4] -12.1% | [6] -43.4% | [10] -4.07% | [9] -15.6%
inactive: [2] 38.2% | [5] 16.3% | [7] 14.8%

N#Cc1c(NC(=O)c2ccccc2I)sc2c1CCCC2
inactive: [1] 26.4% | [2] 48.5% | [3] 53.5% | [4] 58.1% | [5] 106% | [6] 50.9% | [7] 45% | [8] 23.7% | [9] 34.9%

CNC=O
inactive: [1] 110% | [2] 156% | [3] 99.8% | [4] 89.5% | [5] 101% | [6] 110% | [7] 99.6% | [8] 103% | [9] 106%

O=C1Nc2ccccc2/C1=N/N=C/c1ccc(OC2OC(CO)C(O)C(O)C2O)cc1 (configuration not stated)
inactive: [1] 107% | [2] 100% | [3] 101% | [4] 78.6% | [5] 110% | [6] 103% | [7] 95.1% | [8] 107%

CCCN1CCN(c2ccc3nc(-c4ccc5nc(-c6cc(OC)c(OC)c(OC)c6)[nH]c5c4)[nH]c3c2)CC1
inactive: [1] 70.9% | [2] 109% | [3] 85.4% | [4] 86.5% | [5] 125% | [6] 96.4% | [7] 105% | [8] 41.2% | [9] 62.6%

CS(=O)(=O)c1ccc(N/N=C/c2c(-c3ccc(S(C)(=O)=O)cc3)[nH]c3ccc(F)cc23)cc1
inactive: [2] 64.2% | [3] 36.2% | [4] 53.8% | [5] 35.2% | [6] 48.2% | [7] 57.5% | [10] 25.9%
active: [1] 3.8% | [8] 4.8% | [9] -1.41%

CC(=O)OCCc1ccccc1
inactive: [1] 99.6% | [2] 96.2% | [3] 95% | [4] 97.8% | [5] 106% | [6] 100% | [7] 77.1% | [10] 95.5% | [8] 105% | [9] 91.9%

Cc1c(C(N)=O)sc2nc(C)n(/N=c3\scc(-c4ccccc4)n3Cc3ccccc3)c(=O)c12
inactive: [1] 10% | [3] 47.7% | [9] 12.1%
active: [2] -6.97% | [4] 4.13% | [5] 2.89% | [6] 7.27% | [7] -40.6% | [10] 0.708% | [8] -12.2%

Cc1cn(C2CCCCC2)c(=O)[nH]c1=O
inactive: [1] 127% | [2] 121% | [3] 108% | [4] 99.8% | [5] 99.8% | [6] 103% | [7] 119% | [8] 117% | [9] 96.6%

C=C(C=O)C1CCC2(C(=O)O)CCC3(C)C(CCC4C5(C)CCC(O)C(C)(C)C5CCC43C)C12 (configuration not stated)
active: [4] -69.3% | [6] -65.4% | [7] -27.6% | [8] 6.48%
inactive: [1] 30.1% | [2] 41.9% | [3] 21.5% | [5] 50.5% | [10] 55.2% | [9] 10.4%

CC12CC(C#N)CCC1O2 (configuration not stated)
inactive: [1] 116% | [2] 120% | [3] 105% | [4] 96% | [5] 119% | [6] 101% | [7] 111% | [10] 121% | [8] 92.4% | [9] 96.2%

N#C/C(=C\c1ccc2c(c1)OCO2)n1nnc2ccccc21
inactive: [1] 21.6% | [2] 23% | [3] 14.1% | [4] 11.9% | [5] 28.3% | [6] 22.9% | [7] 17.7% | [8] 18.3% | [9] 16.4%

CCCCCCCCn1cc(C2=C(c3coc4ccc(OC)cc34)C(=O)NC2=O)c2ccccc21
inactive: [1] 107% | [2] 102% | [3] 102% | [4] 85.7% | [5] 97.6% | [6] 103% | [7] 99.7% | [8] 99% | [9] 125%

CCOC(=O)c1nnn(-c2ccccc2)c1C1=CN(C)CCC1
inactive: [1] 103% | [2] 99% | [3] 106% | [4] 82% | [5] 96.6% | [6] 100% | [7] 97.8% | [10] 101% | [8] 109% | [9] 97.3%

Cc1ccc2c(n1)C(=O)C(Oc1ccc(F)cc1)=CC2=O
active: [6] 9.92%
inactive: [1] 110% | [2] 103% | [3] 100% | [4] 93.9% | [5] 101% | [7] 99.1% | [8] 40.2% | [9] 66.2%

Source: PubChem BioAssay (NCI)
